Experimental data taken from PubChem BioAssay (NCATS).
Inconclusive results are not listed. Where a call stands in place of a potency, no number is given. The source made the active and inactive calls. Unless noted, calls come from the whole dose curve; as a rule, active = well fitted curve in the direction sought with a large enough effect; inconclusive = small, poorly fitted or top-dose-only effect, or another doubt; inactive = no such curve, though single readings can be large; an effect the other way counts as inactive or inconclusive.

What was measured:
[1] = Confirmation and Secondary Assay for Modulators of Hemoglobin Beta Chain Splicing at IVS2 654 locus (AID 910)
In short: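 HeLa cells stably carrying EGFP interrupted by mutant beta-globin IVS2-654 intron (CMV-driven) were treated with compound for 2 days at 37C; corrected splicing was scored as total peak GFP intensity per well (488 nm excitation, 500-520 nm emission).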

[2] = Confirmation and Secondary Assay for Modulators of Hemoglobin Beta Chain Splicing at IVS2 705 locus (AID 930);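 note: HeLa cells stably expressing the EGFP-705 splicing reporter; GFP fluorescence per well restored by corrected splicing of the IVS2-705 intron in EGFP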
In short: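 Read-out: total peak GFP fluorescence per well (488 nm excitation, 500-520 nm emission) by laser-scanning cytometry. Cells: HeLa EGFP-705 splicing reporter, 2 days compound exposure in Optimem/2% FCS.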

[3] = qHTS Assay for Lipid Storage Modulators (AID 1519; calls by dose curve); conditions: Drosophila S3 cells, BODIPY lipid droplet/cell ratio, laser cytometry, cells loaded with oleic acid; for activity change, negative = inhibition: at 57.5 µM (top of the series)
In short: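 Cells seeded at 5,000 per well were treated with compounds over a concentration series and loaded with oleic acid (400 uM, as added). Lipid droplet fluorescence (488 nm excitation, 500-530 nm channel) was read by laser-scanning cytometry and normalized to 20 uM Triacsin C.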

[4] = biological target: Ubiquitin carboxyl-terminal hydrolase 1 (Homo sapiens) (UniProt O94782); assay: Inhibitors of USP1/UAF1: Pilot qHTS (AID 504865);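 note: rhodamine fluorescence freed from ubiquitin-rhodamine substrate followed over time; top concentration of the series differs between compounds; nearly all actives have a fitted effect of over 35% in size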
In short: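 Kinetic fluorescence assay: 1nM USP1/UAF1, 15 min compound preincubation, then 150nM Ub-Rho; 480/540 nm.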

[5] = biological target: Cytochrome P450 3A4 (Homo sapiens) (UniProt P08684); assay: qHTS Assay for Activators of Cytochrome P450 3A4 (AID 885); note: nearly all actives have a fitted effect of over 65% in size
In short: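 CYP3A4 activity: Luciferin-PPXE O-dealkylation, 25uM substrate, 200mM KPO4, RT throughout. Read-out is luciferase luminescence; higher values reflect activation.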

[6] = biological target: DNA dC->dU-editing enzyme APOBEC-3G (Homo sapiens) (UniProt Q9HC16); assay: qHTS for inhibitors of Vif-A3G interactions: Validation (AID 588379)
In short: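 Yellow fluorescence (Ex 488, Em 500-530) of Vif-coexpressing HeLa A3G-eYFP cells, scanned by Acumen cytometer, reports blocked A3G degradation. Cells plated at 700/well overnight at 37 deg C before compound addition, then a further overnight compound incubation at 37 deg C.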

[7] = measured here: cell count channel max response
[8] = measured here: lipid channel max response

Cytochrome P450 3A4 (Homo sapiens), sequence (P08684 whole entry, looked up): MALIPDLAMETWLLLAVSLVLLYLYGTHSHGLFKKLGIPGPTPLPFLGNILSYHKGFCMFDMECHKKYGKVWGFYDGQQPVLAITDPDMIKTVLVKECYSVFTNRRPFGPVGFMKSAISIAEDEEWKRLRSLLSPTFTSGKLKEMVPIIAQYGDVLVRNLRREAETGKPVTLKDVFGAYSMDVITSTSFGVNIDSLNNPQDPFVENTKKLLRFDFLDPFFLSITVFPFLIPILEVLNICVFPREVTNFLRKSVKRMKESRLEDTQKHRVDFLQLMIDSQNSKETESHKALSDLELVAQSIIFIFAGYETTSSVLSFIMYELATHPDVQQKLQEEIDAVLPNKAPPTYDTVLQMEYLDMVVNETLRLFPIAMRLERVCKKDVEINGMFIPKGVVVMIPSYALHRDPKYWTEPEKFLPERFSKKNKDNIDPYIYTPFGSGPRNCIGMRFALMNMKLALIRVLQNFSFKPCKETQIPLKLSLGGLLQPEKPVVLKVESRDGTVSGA
Ubiquitin carboxyl-terminal hydrolase 1 (Homo sapiens), sequence (O94782 whole entry, looked up): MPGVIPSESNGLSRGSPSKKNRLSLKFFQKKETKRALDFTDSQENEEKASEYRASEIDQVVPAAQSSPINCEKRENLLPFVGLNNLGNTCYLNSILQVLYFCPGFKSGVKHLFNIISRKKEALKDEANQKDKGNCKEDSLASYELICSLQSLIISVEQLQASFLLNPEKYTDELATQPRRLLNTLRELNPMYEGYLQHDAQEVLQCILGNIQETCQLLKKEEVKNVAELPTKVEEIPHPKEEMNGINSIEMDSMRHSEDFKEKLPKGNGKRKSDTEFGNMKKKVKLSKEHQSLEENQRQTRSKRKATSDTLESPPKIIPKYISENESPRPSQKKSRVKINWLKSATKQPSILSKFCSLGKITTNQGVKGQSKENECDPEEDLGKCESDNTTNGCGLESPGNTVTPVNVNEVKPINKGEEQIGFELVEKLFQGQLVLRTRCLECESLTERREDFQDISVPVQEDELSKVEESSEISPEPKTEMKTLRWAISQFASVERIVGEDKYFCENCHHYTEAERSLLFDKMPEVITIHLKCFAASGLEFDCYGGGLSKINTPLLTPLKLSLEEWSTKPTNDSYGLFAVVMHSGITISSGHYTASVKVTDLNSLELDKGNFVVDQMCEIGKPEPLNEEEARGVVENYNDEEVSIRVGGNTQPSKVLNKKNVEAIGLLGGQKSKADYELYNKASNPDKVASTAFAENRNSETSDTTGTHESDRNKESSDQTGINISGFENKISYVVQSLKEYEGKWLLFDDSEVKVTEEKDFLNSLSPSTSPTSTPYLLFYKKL
DNA dC->dU-editing enzyme APOBEC-3G (Homo sapiens), sequence (Q9HC16 whole entry, looked up): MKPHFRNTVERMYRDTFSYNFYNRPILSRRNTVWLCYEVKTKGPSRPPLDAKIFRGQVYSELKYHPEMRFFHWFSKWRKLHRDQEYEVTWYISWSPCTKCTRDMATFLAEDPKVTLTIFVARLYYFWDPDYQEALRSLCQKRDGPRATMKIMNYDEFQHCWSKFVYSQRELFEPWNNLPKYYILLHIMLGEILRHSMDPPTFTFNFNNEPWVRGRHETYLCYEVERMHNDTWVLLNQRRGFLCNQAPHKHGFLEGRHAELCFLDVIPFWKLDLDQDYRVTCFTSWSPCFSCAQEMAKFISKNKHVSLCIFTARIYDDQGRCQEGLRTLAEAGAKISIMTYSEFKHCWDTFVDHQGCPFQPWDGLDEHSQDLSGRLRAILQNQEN

Row | Structure (SMILES) | Potency [1] | Potency [2] | activity change, negative = inhibition [3] | max response [3, 7] [%] | max response [3, 8] [%] | Potency [4] | Potency [5] | outcome [6]
1 | CC1=C(C(=O)O)N2C(=O)C(NC(=O)C(N)c3ccc(O)cc3)C2SC1 (configuration not stated) | inactive | inactive | 7.51% (inactive) | 4.8 | 14.9 | inactive |  | 
2 | CCOC(=O)C(Cc1ccc(O)cc1)NC(C)=O (configuration not stated) | inactive | inactive | 7.38% (inactive) | 6.37 | 13.9 | inactive | inactive | 
3 | COC1C(O)CC(=O)OC(C)C/C=C/C=C/[C@@H](OC2CCC(N(C)C)C(C)O2)C(C)C[C@@H](CC=O)[C@@H]1O[C@H]1OC(C)[C@H](O[C@@H]2C[C@@](C)(O)C(O)C(C)O2)C(N(C)C)C1O (some centres not stated) | inactive | inactive | 4.53% (inactive) | 15.4 | 26.5 | inactive |  | 
4 | C[C@@H]1CCC2[C@](C)(CO)C(O)CC[C@@]2(C)[C@@]12CC[C@](CO)(CCO)O2 (some centres not stated) | inactive | inactive | 5.37% (inactive) | 11.4 | 17.7 | inactive | inactive | 
5 | C[C@@]12CCC3c4ccc(O)cc4CCC3C1CCC2O (some centres not stated) | inactive | inactive | -2.04% (inactive) | -0.621 | -0.569 | inactive |  | 
6 | COc1cc2cc[n+]3cc4c(OC)c(OC)ccc4cc3c2cc1OC | inactive | inactive | 10.9% (inactive) | 22.9 | 39.6 | inactive | inactive | 
7 | CC1(C)OC2CC3C4CC(F)C5=CC(=O)CC[C@@]5(C)C4C(O)C[C@@]3(C)[C@]2(C(=O)CO)O1 (some centres not stated) | inactive | inactive | 4.43% (inactive) | 7.91 | 15.6 | inactive |  | 
8 | O=c1c(O)c(-c2ccccc2)oc2cccc(O)c12 | inactive | inactive | 9.45% (inactive) | 9.77 | 18.2 | inactive | inactive | 
9 | COc1cc(O)cc(OC)c1OC | inactive | inactive | 1.28% (inactive) | -14 | -12.4 | inactive |  | 
10 | CC1(C)OC2CC3C4CCC5=CC(=O)C=C[C@@]5(C)[C@]4(F)C(O)C[C@@]3(C)[C@]2(C(=O)CO)O1 (some centres not stated) | inactive | inactive | -5.31% (inactive) | -0.616 | -3.49 | inactive |  | 
11 | CC(=O)OCC(=O)[C@@]1(O)CCC2C3CC[C@H]4CC(O)CC[C@@]4(C)C3C(=O)C[C@]21C (some centres not stated) | inactive | inactive | 4.69% (inactive) | -0.527 | 6.2 | inactive |  | 
12 | C=C1CCC(=O)C(C)CCC2C1CC2(C)C (configuration not stated) | inactive | inactive | 1.2% (inactive) | 13.1 | 14.5 | inactive | inactive | 
13 | CC(CCC(=O)O)C1CCC2C3C(O)C[C@@H]4CC(O)CC[C@@]4(C)C3CC(O)[C@]12C (some centres not stated) | inactive | inactive | 4.41% (inactive) | -4.16 | 0.136 | inactive |  | 
14 | Cn1nnnc1SCC1=C(C(=O)O)N2C(=O)C(NC(=O)C(O)c3ccccc3)C2SC1 (configuration not stated) | inactive | inactive | 13.2% (inactive) | 9.16 | 26.7 | inactive |  | 
15 | C=C1CCC2C(CC2(C)C)C(=C)CC/C1=N/O (configuration not stated) | inactive | inactive | 4.06% (inactive) | 4.09 | 9.2 | inactive | inactive | 
16 | COC1C[C@@H](O[C@@H]2C(C)C(=O)OC(C)C(C)[C@H](OC(C)=O)C(C)C(=O)[C@@]3(CO3)CC(C)C(OC3OC(C)CC(N(C)C)[C@H]3OC(C)=O)C2C)OC(C)[C@@H]1OC(C)=O (some centres not stated) | inactive | inactive | 6.97% (inactive) | 18.9 | 24.4 | inactive |  | 
17 | Cc1cc(=O)oc2c(O)c(O)ccc12 |  | inactive | -5.44% (inactive) | -3.48 | -9.34 | inactive | inactive | 
18 | CC1(C)CC[C@]2(C(=O)O)CC[C@@]3(C)C(=CCC4[C@@]5(C)CCC(O)[C@@](C)(CO)C5CC[C@@]43C)C2C1 (some centres not stated) | inactive | inactive | 1.32% (inactive) | 5.6 | 17.6 | inactive | inactive | 
19 | O=C(O)C1=CC(O)[C@@H](O)C(O)C1 (some centres not stated) | inactive | inactive | 3.18% (inactive) | 15.5 | 22.2 | inactive |  | 
20 | CC(=O)OC1CC2C(C)(C)C=CC(=O)[C@@]2(C)C2CC[C@@]3(C)C(c4ccoc4)OC(=O)C4OC43[C@]12C (some centres not stated) |  | inactive | 5.35% (inactive) | -8.35 | -1.42 | inactive | inactive | 
21 | C=C[C@]1(C)CC(=O)[C@@]2(O)[C@@]3(C)C(O)CCC(C)(C)C3C(O)C(OC(C)=O)[C@@]2(C)O1 (some centres not stated) | inactive | inactive | 3.86% (inactive) | 19.4 | 25.9 | inactive | inactive | 
22 | CC(=O)O[C@](C)(CCC=C(C)C)C1CC=C(C)CC1 (some centres not stated) | inactive | inactive | 3.31% (inactive) | 17.9 | 22 | inactive | inactive | 

Row | Structure (SMILES) | Potency [1] | Potency [2] | activity change, negative = inhibition [3] | max response [3, 7] [%] | max response [3, 8] [%] | Potency [4] | Potency [5] | outcome [6]
23 | CC1(C)CCCC2(C)C3C(O)CC2(C)C(O)C31 (configuration not stated) | inactive | inactive | 1.58% (inactive) | -2.66 | -0.711 | inactive | inactive | 
24 | CC(Oc1ccccc1)C(=O)NC1C(=O)N2C(C(=O)O)C(C)(C)S[C@@H]12 (some centres not stated) |  | inactive | 7.31% (inactive) | 11.7 | 21.7 | inactive | inactive | 
25 | COc1ccc(C2Oc3cc(OC)cc(OC)c3CC2O)cc1 (configuration not stated) | inactive | inactive | 5.15% (inactive) | 15.1 | 23.9 | inactive | inactive | 
26 | C#C[C@@]1(O)CCC2C3CCC4=CC(=O)CCC4C3CC[C@@]21CC (some centres not stated) | inactive | inactive | 8.95% (inactive) | 17.8 | 32.9 | inactive | inactive | 
27 | CC(=O)[C@]1(O)CCC2C3CCC4=CC(=O)CC[C@@]4(C)C3CC[C@]21C (some centres not stated) | inactive | inactive | 5.01% (inactive) | 6.92 | 12.7 | inactive |  | 
28 | CC(=O)OCC(=O)[C@]1(O)C(C)CC2C3CCC4=CC(=O)C=C[C@@]4(C)[C@]3(F)C(O)C[C@@]21C (some centres not stated) | inactive | inactive | -6.8% (inactive) | 9.77 | 2.72 | inactive |  | 
29 | CC1(C)OC2CC3C4CC(F)C5=CC(=O)C=C[C@@]5(C)[C@@]4(F)C(O)C[C@@]3(C)[C@]2(C(=O)CO)O1 (some centres not stated) | inactive | inactive | 3.9% (inactive) | 10.6 | 16.5 | inactive | inactive | 
30 | COc1ccc(-c2coc3cc(OC(C)=O)cc(OC(C)=O)c3c2=O)cc1 |  | inactive | -2.95% (inactive) | 3.34 | 2.84 | inactive | inactive | 
31 | NC1(C(=O)O)CCCC1 | inactive | inactive | -0.822% (inactive) | 7.47 | 7.88 | inactive |  | 
32 | COc1ccc(C2CC(=O)c3ccc(OC)cc3O2)cc1 (configuration not stated) | inactive | inactive | 10.2% (inactive) | 32.1 | 45.7 | inactive | inactive | 
33 | CO[C@]12CC(COC(=O)c3cncc(Br)c3)CN(C)[C@@H]1Cc1cn(C)c3cccc2c13 (some centres not stated) | inactive | inactive | 10.2% (inactive) | 10.9 | 29 | inactive | inactive | 
34 | CC1OC(OCC2OC(Oc3c(-c4ccc(O)c(O)c4)oc4cc(O)cc(O)c4c3=O)C(O)C(O)C2O)C(O)C(O)C1O (configuration not stated) |  |  | -1.77% (inactive) | -20.3 | -20.8 |  |  | inactive
35 | CC(=O)SC1CC2=CC(=O)CC[C@@]2(C)C2CC[C@@]3(C)[C@@H](CC[C@@]34CCC(=O)O4)C12 (some centres not stated) | inactive | inactive | -11.4% (inactive) | 20.1 | 9.46 | inactive |  | 
36 | CC1(C)C(=O)C2C[C@]3(O)C4=CC(=O)OC(c5ccoc5)[C@]4(C)CCC3[C@](C)(C2=O)C1CC(=O)O (some centres not stated) | inactive | inactive | 3.73% (inactive) | 1.91 | 6.28 | inactive |  | 
37 | C=C1C[C@@]23C[C@@]1(O)CC[C@@H]2[C@]12C=C[C@@H](O)[C@](C)(C(=O)O1)[C@@H]2[C@@H]3C(=O)O |  |  | -1.64% (inactive) | 0.496 | 0.595 |  |  | inactive
38 | CCC1OC(=O)C(C)[C@@H](O[C@H]2C[C@@](C)(OC)C(O)C(C)O2)C(C)[C@@H](O[C@@H]2OC(C)CC(N(C)C)C2O)[C@@](C)(O)CC(C)CN(C)C(C)C(O)[C@]1(C)O (some centres not stated) | inactive | inactive | 0.114% (inactive) | 12.3 | 14.1 | inactive |  | 
39 | CC(=O)N[C@@H](Cc1c[nH]c2ccccc12)C(=O)O | inactive | inactive | 5.86% (inactive) | 17.1 | 24.9 | inactive |  | 
40 | CCC(C)C(=O)O[C@H]1C[C@@H](C)C=C2C=C[C@H](C)[C@H](CC[C@@H]3C[C@@H](O)CC(=O)O3)C21 (some centres not stated) |  |  | -9.81% (inactive) | 22 | 13.2 |  |  | inactive
41 | COC(=O)CC1C(C)(C)C2(O)OC34CC2C(=O)[C@@]1(C)C3CC[C@]1(C)C4=CC(=O)OC1c1ccoc1 (some centres not stated) |  | inactive | 4.29% (inactive) | -0.136 | 8.19 | inactive |  | 
42 | NC(Cn1ccc(=O)c(O)c1)C(=O)O (configuration not stated) | inactive | inactive | 3.76% (inactive) | 3.01 | 10.8 | inactive |  | 
43 | COC1C=CC23c4cc5c(cc4CN(CC2O)C3C1)OCO5 (configuration not stated) | inactive | inactive | -1.59% (inactive) | 30.3 | 31.3 | inactive |  | 
44 | S=c1ccss1 | inactive | inactive | 7.62% (inactive) | 5.82 | 13.7 | inactive |  | 
